# High-throughput results deposited in PubChem by National Center for Advancing Translational Sciences (NCATS).
# Most compounds without a hit are left out; they make up all but 7.9% or so of the library.
# KB-V1 MDR tox = kills drug-selected multidrug resistant KB-V1 cells | KB-V1 MDR cells viability, CellTiter-Glo, 72 h | Potency, µM (highest dose often 46.1 µM), actives largely listed as cytotoxic | hit rate 3.4% among 400,000 | AID 1347076; further: on the % scale 0 is the no-effect control and ±100 the full control effect; nearly all actives have a fitted effect of over 60% in size
#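 In this primary screen, KB-V1 cells overexpressing P-gp are incubated with library compounds (lowest to highest concentration) for 72 h at 37 degrees C before a luminescent ATP viability read.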
# KB-3-1 tox = kills parental KB-3-1 adenocarcinoma cells; Potency, µM (highest dose often 46.1 µM), actives largely listed as cytotoxic; AID 1347075; hit rate 1.4% among 400,000; KB-3-1 viability, CellTiter-Glo ATP luminescence, 72 h; further: on the % scale 0 is the no-effect control and ±100 the full control effect; nearly all actives have a fitted effect of over 60% in size
#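 Screening of KB-3-1 cells (DMEM, 10% FBS, phenol-red free) ran from lowest to highest compound concentration; after 72 h at 37 °C viability was read luminescently and curves fitted.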
# HT1080 IDH1KD tx = HT-1080 IDH1 knockdown cell toxicity (counter line); HT-1080 IDH1 knockdown viability, ATP luminescence, 48 h; Potency, µM (series often up to 46.1 µM), without a hit: at the highest dose activity, negative = toxicity, hits mostly cytotoxic; hit rate 2% among 360,000;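 further: 0% = DMSO wells and -100% = cell-free medium wells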
#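 % activity derives from luminescence (CellTiter-Glo), normalised to DMSO and no-cell wells. HT-1080-IDH1KD cells, 750/well, had 48 h compound exposure at 37 °C.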
# SW480 rerep = induces DNA re-replication in SW480 colon adenocarcinoma cells. AID 624297. hit rate 1.8% among 340,000. SW480 DNA re-replication, Hoechst DNA content imaging, 48 h. Potency, µM (highest dose often 46.1 µM), for the others: at the highest dose re-replication activation, most hits filed as activators; further: % of control where 0% means no effect; nearly all actives have a fitted effect of over 55% in size
#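 Image-based read-out: total Hoechst fluorescence of nuclei (405 nm excitation, 500-530 nm emission), with hits raising the fraction of high-intensity nuclei. SW480 colon cells incubated 48 hr with compounds at 37 C.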
# MCF10A rerep = inducers of DNA re-replication in MCF 10A breast cells. Potency, µM (top dose mostly 46.1 µM), for inactives: top-dose activity, positive = re-replication, actives largely listed as activators. AID 624296. MCF 10A DNA re-replication, Hoechst nuclear intensity, 48 h. hit rate 2.9% among 350,000; further: % of control where 0% means no effect; nearly all actives have a fitted effect of over 50% in size
# HT1080-NT tox = kills 2HG-producing HT-1080-NT fibrosarcoma cells; HT-1080-NT fibrosarcoma viability, CellTiter-Glo ATP luminescence, 48 h; Potency, µM (doses to about 46.1 µM), for the others: at the highest dose activity, negative = less viability, usual class: cytotoxic; hit rate 1.6% among 360,000; AID 686970;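 further: NT is the 2HG producing partner of a matched IDH1 knockdown line; 0% = DMSO-treated cells and -100% = media-only wells without cells; nearly all actives have a fitted effect of over 55% in size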
#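 Read-out is CellTiter-Glo luminescence after 10 minutes at room temperature, following 48 hours' compound treatment of HT-1080-NT cells (750 cells/well, RPMI, 5% FBS, 37 degrees C).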
# Numbers without * were called inactive; i = inactive; ? = inconclusive; . = no result shown; ! = not active in a repeat. The call rests on the fitted dose curve; in most records, active means well fitted curve in the direction sought with a large enough effect; inconclusive means small, poorly fitted or top-dose-only effect, or another doubt; inactive means no such curve, though single readings can be large; an effect the other way counts as inactive or inconclusive. Potency means the concentration at half of the fitted maximal effect.
SMILES,KB-V1 MDR tox,KB-3-1 tox,HT1080 IDH1KD tx,SW480 rerep,MCF10A rerep,HT1080-NT tox
Cc1ccc(S(=O)(=O)N2c3ccccc3CC2C)cc1 (configuration not stated),i,i,?,?,?,?
Cc1ccc(NC(=O)c2ccc(S(=O)(=O)N3CCCCC3)cc2)cc1,i,i,-3.8%,-12.1%,0.4%,8.0%
N#Cc1c(-c2cccc(Br)c2)cc(-c2ccco2)[nH]c1=O,i,i,-14.8%,?,7.31µM*,-6.3%
CC(=O)Nc1ccc(NC(=O)CSc2nnc(NC(=O)c3ccc(Br)o3)s2)cc1,?,?,-20.1%,-0.9%,-1.8%,-17.5%
CN1C/C(=C/c2ccccc2[N+](=O)[O-])C(=O)/C(=C\c2ccccc2[N+](=O)[O-])C1,i,?,3.66µM*,1.16µM*,1.84µM*,2.91µM*
S=C(NNc1cccc(Cl)c1)NC1CCCCC1,i,i,14.6µM*,?,?,?
CC(=O)NC1CC2CCCC(C1)N2C(=O)Nc1cccc(C)c1 (configuration not stated),i,i,21.7%,5.4%,?,23.0%
COc1ccccc1-c1cc(C(=O)NCCc2ccccc2)no1,11.6µM*!,?,?,?,14.6µM*,-23.4%
CC(=O)Nc1ccc(CNc2nc(NC(C)C)nc3cc(-c4ccccc4)sc23)cc1,20.6µM*,?,?,.,.,?
CC(C(=O)Nc1ccc(S(=O)(=O)N2CCCC2)cc1)N1CCc2ccccc2C1 (configuration not stated),i,i,-13.2%,-7.2%,8.8%,3.0%
COc1ccccc1NC(=O)Nc1c(C)n(C)n(-c2ccccc2)c1=O,i,i,-6.7%,-9.8%,0.3%,6.4%
Cc1ccnc(NC(=O)c2ccc(C(=O)c3ccccc3)cc2)c1,20.6µM*,?,?,7.5%,?,-29.2%
O=C(Nn1cnnc1)c1ccc([N+](=O)[O-])cc1Cl,i,i,0.9%,-8.8%,-3.0%,-0.7%
COc1ccccc1N1CCN(C(=O)CCc2nnc3n(C)c(=O)c4sccc4n23)CC1,i,i,.,.,.,.
COc1cc2ccccc2cc1C(=O)N(CCN(C)C)c1nc2c(OC)ccc(OC)c2s1,i,?,?,?,?,16.4µM*
Oc1ccccc1-c1cc(-c2ccc(F)cc2)n[nH]1,?,?,18.4µM*,-1.8%,?,?
COc1ccc2cc(CN(CC3CCCO3)C(=O)Nc3ccccc3OC)c(=O)[nH]c2c1 (configuration not stated),11.6µM*,5.17µM*,2.31µM*,14.6µM*,18.4µM*,2.59µM*
COc1nc(OC)nc(N2CCC(C(=O)NC3CCCCCC3)CC2)n1,10.3µM*,i,0.7%,-9.4%,-3.3%,-1.4%
CCOc1ccc(CCNC(=O)c2cc3sccc3n2C)cc1OCC,8.2µM*,i,-1.6%,6.1%,10.3%,0.5%
O=C(NCCCn1cccn1)c1cc(COc2ccccc2)on1,i,i,4.5%,.,.,0.1%
O=C(O)c1nn(Cc2nc3ccccc3o2)c(=O)c2ccccc12,i,i,5.0%,26.1%,1.9%,14.7%
CC(=NNC(=S)N1CCCCC1)c1ccccn1,?,?,?,.,.,-19.6%
Cc1cccc(NC(=S)NNc2cccc(Cl)c2)c1,i,i,?,?,?,23.1µM*
CS(=O)(=O)c1ccc(Cl)c(NC(=O)COC(=O)CCc2c[nH]c3ccccc23)c1,?,i,-4.4%,-9.6%,0.5%,-7.4%
Cc1cc(CNC(=O)C2(C(F)(F)F)CC(CCCO)CCCO2)nn1C (configuration not stated),i,i,5.6%,-0.4%,-20.5%,6.4%
SMILES,KB-V1 MDR tox,KB-3-1 tox,HT1080 IDH1KD tx,SW480 rerep,MCF10A rerep,HT1080-NT tox
Cc1ccc(NC(=O)c2ccc(S(=O)(=O)N3CCC(C)CC3)cc2)nc1,?,25.9µM*,-24.8%,-1.2%,5.8%,?
Cc1ccc(S(=O)(=O)N2CCCC(C(=O)NCCCN3CCCCC3C)C2)cc1 (configuration not stated),i,i,0.7%,10.3%,?,1.7%
CCOC(=O)N1CCN(C(=O)CSc2ncnc3sccc23)CC1,?,i,-10.3%,-116.8%,6.1%,-17.6%
CCCC1=Nc2cc(C(=O)NC(C)c3ccccc3)ccc2Sc2ccc(C)cc21 (configuration not stated),i,i,.,.,.,.
CC(C)Oc1cccc(C(=O)C2CCCN(Cc3cccn3-c3ccccn3)C2)c1 (configuration not stated),?,?,20.6µM*,?,11.0%,23.1µM*
CC1CCN(c2ccc(NC(=O)Cc3ccccc3)cc2)CC1,i,i,-1.2%,1.9%,0.0%,-1.3%
COc1ccc(C(C(=O)NC(C)(C)C)n2c(COc3ccc(C)cc3)nc3ccccc32)cc1 (configuration not stated),?,i,?,.,.,?
CCCNC(=O)c1noc2c1CCc1ccccc1-2,i,i,10.3%,-5.0%,-1.8%,?
CC1(C(=O)NCCC(F)(F)F)Cc2c(-c3cccc(C(F)(F)F)c3)ccnc2O1 (configuration not stated),?,?,5.8µM*,.,.,20.6µM*
COc1ccccc1NC(=O)Nc1nc(C(N)CCc2ccccc2)cs1 (configuration not stated),i,i,?,.,.,23.1µM*
O=C(C[C@H]1CC[C@@H]2[C@H](COC[C@H](O)CN2Cc2nccs2)O1)NCc1ccccc1Cl,i,i,0.1%,.,.,15.7%
Cc1cccc(NC(=O)c2cccc(S(=O)(=O)Nc3c(C)n(C)n(-c4ccccc4)c3=O)c2)c1,14.6µM*,i,2.7%,-1.9%,0.5%,1.1%
CCOc1ccc2cc(C(=O)NCc3ccccc3)c(=N)oc2c1,i,i,-26.0%,0.6%,?,-14.1%
COc1cc(NC(=O)C(C)C)ccc1NC(=O)c1cc2ccccc2o1,i,i,4.0%,-6.8%,-0.6%,0.5%
